Test results reported in PubChem BioAssay AID624086 (Broad Institute, 2012).
The source made the active and inactive calls.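 How the source made its calls: active means fitted half-maximal effect concentration at or below the top concentration tested; inactive means the rest.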

Test: TCF/LEF reporter activation, dose response, orthogonal assay for GSK3b inhibitor project, cell-based, HEK293T, firefly luciferase, dry powder (AID 624086)
Details: 24 h; series mostly up to 26 µM

SMILES	outcome
Cc1ccc(C2C3=C(CC(C)(C)CC3=O)Nc3n[nH]c(C)c32)cc1 (centres undefined)	inactive
Cc1[nH]nc2c1C(c1ccc(Cl)cc1)C1=C(CC(C)(C)CC1=O)N2 (centres undefined)	inactive
COc1ccccc1/C=C1\C(=O)CC(C)(C)CC1=Nc1cc(C(F)(F)F)[nH]n1	inactive
Cc1cccc(C2C3=C(CC(C)(C)CC3=O)Nc3n[nH]c(C)c32)c1 (centres undefined)	inactive
COc1ccc(C2C3=C(CC(C)(C)CC3=O)Nc3n[nH]c(C)c32)cc1 (centres undefined)	inactive
Cc1[nH]nc2c1C(c1ccc(C(F)(F)F)cc1)C1=C(CC(C)(C)CC1=O)N2 (centres undefined)	inactive
COc1ccc(-c2nn(-c3ccccc3)cc2/C=N/O)cc1OC	inactive
O/N=C/c1cn(-c2ccccc2)nc1-c1ccccc1	inactive
Cc1[nH]nc2c1C(c1ccsc1)C1=C(CC(C)(C)CC1=O)N2 (centres undefined)	inactive
Cc1[nH]nc2c1C(c1cccnc1)C1=C(CC(C)(C)CC1=O)N2 (centres undefined)	inactive
COc1ccccc1[C@@H]1C2=C(CC(C)(C)CC2=O)Nc2n[nH]c(C)c21	inactive
Cc1[nH]nc2c1[C@H](c1cccs1)C1=C(CC(C)(C)CC1=O)N2	inactive
O/N=C/c1cn(-c2ccccc2)nc1-c1ccc2c(c1)OCCO2	inactive
Cc1[nH]nc2c1C(C)(c1ccccc1)C1=C(CC(C)(C)CC1=O)N2 (centres undefined)	inactive
